This is one part of the list. Calls of active or inactive are those of the source. Calls follow the shape of the dose curve; as a rule, active = well fitted curve in the direction sought with a large enough effect; inactive = no such curve, though single readings can be large or run the other way.
Assay: qHTS for Inhibitors of mutant isocitrate dehydrogenase 1 (IDH1): Cherrypicks Autofluorescence Interference;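 also: 0% = wells with normal resorufin and full inhibition = wells lacking resorufin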
Details: Resorufin detection reagent fluorescence interference, cell-free; series mostly up to 51.2 µM; inhibition of signal: at the top concentration
Description: Readout Interference Assay for Inhibitors of IDH1 R132H and WT IDH1 Malignant glioblastomas (WHO grade IV), including primary and secondary glioblastomas, are among the most lethal with a median survival of one year, and unfortunately they are also the most prevalent type of brain tumors. By and large the standard of care of gliomas remains the use of the oral alkylating agent temozolomide and radiotherapy following surgical tumor resection. There is an urgent unmet medical need for novel therapeutics for gliomas. IDH mutations occur in up to 70% of grade II-IV secondary glioblastomas, and IDH1 R132H is the most prevalent mutation. […] Wild-type (WT) IDH1 catalyzes the conversion of isocitrate to a-ketoglutarate with the concomitant reduction of NADP+ to NADPH. In contrast, IDH1 R132H catalyzes the conversion of -ketoglutarate to 2-hydroxyglutarate (2-HG) with the concomitant oxidation of NADPH to NADP+ [5]. Recently, a second significant advancement for the field was the finding that IDH is an oncogene, and that its metabolic product 2-HG may contribute to the pathogenesis of IDH-mutated cancers. […] Although this link to cancer is tantalizing, the direct evidence of how 2-HG drives pathogenesis of gliomas and AML remains a subject of further research. The goal of this detection interference assay is to identify whether the potential small-molecule inhibitors of IDH1 R132H or WT IDH1 confound the fluorescence readout by interfering with the detection reagent. Inhibition of the detection reagent would lead to a decrease in observed fluorescence of the product resorufin relative to the DMSO control. Compounds were screened as concentration-titration series that ranged from 76 uM to 0.15 uM. NIH Molecular Libraries Probe Production Network [MLPCN] NIH Chemical Genomics Center [NCGC] MLSCN Grant: R03 DA032129 PI Name: Dr. Lenny Dang
Detection reagent buffer was dispensed into black, solid 1536-well plates at 9 microL/well in 20 mM Tris buffer, pH 7.5, containing final concentrations of 10 mM MgCl2, 20 mM NaCl, 0.05% BSA, 2 mM beta-ME, 0.008 mM NADPH, 1 mM alpha-ketoglutarate, and 0.008 mM resorufin. Then, 23 nL of compounds or DMSO were delivered to each well using a pin tool. The fluorescence intensity was monitored on an Envision plate reader at 590 nm (Ex 540, Em 590, bodipy mirror, 10 flashes). The %Activity was determined from the corrected fluorescence values. Resorufin at 0x was included to normalize %Activity of identified inhibitors; 0x resorufin values corresponded to 100%Activity (full inhibition), while 1x resorufin values were used to normalize 0%Activity (no inhibition). Concentration-response curves were fitted to the signals arising from the resulting fluorescence. The concentration-response curves were then classified based on curve quality (r2), response magnitude and degree of measured activity, and compounds were subsequently categorized based on their curve class. […] Keywords: Isocitrate dehydrogenase, IDH1, IDH1 R132H, 2-HG, 2-hydroxyglutarate, AML, glioma, MLSMR, MLPCN, NIH Roadmap, qHTS, NCGC

Inhibition of signal, inactive:
COc1ccc(C(C(=O)NC2CCCCC2)N(C(=O)c2snc(C(N)=O)c2N)c2ccccc2OC)cc1 (centres undefined) -1.26%, Cc1cccc(N(C(=O)Cc2cccs2)C(C(=O)NC2CCCC2)c2ccsc2)c1 (centres undefined) -1.86%, COC(=O)c1ccc(-c2c(-c3ccccc3)ncc3cc(OC)c(OC)cc23)cc1 5.32%, Cc1nc(-c2ccc(Cl)cc2)sc1C(=O)CBr 2.34%, COc1ccc(Cl)cc1-n1c(=S)sc2c(=O)n(-c3ccc(F)cc3)c(SCC(=O)O)nc21 -36.4%, COc1cc(/C=C2/C(=O)ON=C2C)ccc1OCc1ccccc1F 4.14%, CCCOc1ccc(C2c3c(-c4ccccc4O)n[nH]c3C(=O)N2Cc2cccnc2)cc1 (centres undefined) -5.36%, CCOC(=O)c1ccc(N2C(=O)c3n[nH]c(-c4ccco4)c3C2c2ccc(O)cc2)cc1 (centres undefined) -3.39%, COc1ccc(C(CCN(Cc2ccc(OC)c(OC)c2)C(=O)CCl)c2ccccc2)cc1 (centres undefined) 3.98%, Cc1ccc(-c2nn(-c3ccccc3)cc2/C=C2\SC(=S)N(CCCCCC(=O)O)C2=O)o1 0.67%, CC(C)Nc1nc(N(c2ccccc2)c2ccccc2)nc(-n2ccnc2)n1 3.09%, COc1ccc(/C=N/Nc2cc(N3CCOCC3)nc(C)n2)c(OC)c1 -13.2%, CCOC(=O)c1oc2c(CN3CCN(CCO)CC3)c(O)c(CC)cc2c(=O)c1-c1nc2ccccc2s1 -3.6%, CC(C)N(C(=O)CSc1nc(COc2ccccc2)nc2ccccc12)C(C)C -7.76%, COc1cc(/C=C2/SC(=S)N(Cc3ccccc3)C2=O)cc(OC)c1O 2.53%, CCCCC(=O)NC(c1ccc(OC)c(OC)c1)c1ccc2cccnc2c1O (centres undefined) 7.47%, CCCNc1ncnc2c1c(-c1ccccc1)cn2-c1ccc(OCC)cc1 -0.98%, CCCc1[nH]nc2c1C(c1ccc(OC)c(Cn3nc(C)c(Br)c3C)c1)C(C#N)=C(N)O2 (centres undefined) -4.01%, COc1cc2c(-c3ccc4c(c3)OCO4)c(-c3ccsc3)oc(=O)c2cc1OC 2.12%, CCC(C)(C)NC(=O)C(c1cccn1C)N(Cc1ccc(C)cc1)C(=O)Cn1nnc2ccccc21 (centres undefined) -2.24%, CCCc1nc2c(c(=O)c3ccccc3n2C)c(=O)n1C1CCCCCC1 -4.87%, Cc1nc(C)c(C(=O)N(c2ccc(C)c(C)c2)C(C(=O)NCc2ccco2)c2ccccc2)s1 (centres undefined) 2.62%, CC(C)(C)c1ccc(S(=O)(=O)Nc2ccc(O)c(Sc3nc4ccccc4s3)c2)cc1 -6.05%, Cc1ccc(Nc2nc(CSc3nnc(-c4ccncc4)n3-c3ccccc3C)cs2)cc1 10.4%, O=C(NC(Nc1nc2ccc([N+](=O)[O-])cc2s1)(C(F)(F)F)C(F)(F)F)c1ccccc1 7.74%, CCCCOc1ccc(CN2C(=O)C(=O)c3cc(Br)cc(C)c32)cc1OC -4.85%, C(=N/Nc1cc(N2CCOCC2)nc(N2CCOCC2)n1)/c1ccccc1 -4.67%, N#CC1=C(N)C(C#N)(C#N)[C@H](c2ccsc2)[C@H]2COCC=C12 7.1%, COC(=O)c1cccc(N(C(=O)c2ccco2)C(C(=O)NC2CCCC2)c2ccco2)c1 (centres undefined) 1.47%, O=C1c2cccc3cccc(c23)C(=O)N1CCCCCc1n[nH]c(=S)o1 8.06%, CCSc1nc2sc3c(c2c(=O)n1-c1ccc(C)cc1)CCN(C)C3 -9.92%, Cc1ccc2nc(N3C(=O)C(O)=C(C(=O)c4ccco4)C3c3cccc(O)c3)sc2c1 (centres undefined) 6.24%, COc1ccc(/C=C2/SC(=O)N(CCCCCC(=O)Nc3ccccc3C(=O)O)C2=S)cc1 -2%, Cn1c(COc2ccc(Cl)cc2)nc2ccccc2c1=O -3.55%
